# Legend:
# [1] = molecular target: Tyrosine-protein kinase CSK (Homo sapiens) (UniProt P41240); settings: at 1 µM;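 note: each value is an averaged inhibition reading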
# [2] = molecular target: T1, Discoidin domain-containing receptor 2 (Homo sapiens) (UniProt Q16832); settings: at 0.1 µM
# T1 sequence (whole entry): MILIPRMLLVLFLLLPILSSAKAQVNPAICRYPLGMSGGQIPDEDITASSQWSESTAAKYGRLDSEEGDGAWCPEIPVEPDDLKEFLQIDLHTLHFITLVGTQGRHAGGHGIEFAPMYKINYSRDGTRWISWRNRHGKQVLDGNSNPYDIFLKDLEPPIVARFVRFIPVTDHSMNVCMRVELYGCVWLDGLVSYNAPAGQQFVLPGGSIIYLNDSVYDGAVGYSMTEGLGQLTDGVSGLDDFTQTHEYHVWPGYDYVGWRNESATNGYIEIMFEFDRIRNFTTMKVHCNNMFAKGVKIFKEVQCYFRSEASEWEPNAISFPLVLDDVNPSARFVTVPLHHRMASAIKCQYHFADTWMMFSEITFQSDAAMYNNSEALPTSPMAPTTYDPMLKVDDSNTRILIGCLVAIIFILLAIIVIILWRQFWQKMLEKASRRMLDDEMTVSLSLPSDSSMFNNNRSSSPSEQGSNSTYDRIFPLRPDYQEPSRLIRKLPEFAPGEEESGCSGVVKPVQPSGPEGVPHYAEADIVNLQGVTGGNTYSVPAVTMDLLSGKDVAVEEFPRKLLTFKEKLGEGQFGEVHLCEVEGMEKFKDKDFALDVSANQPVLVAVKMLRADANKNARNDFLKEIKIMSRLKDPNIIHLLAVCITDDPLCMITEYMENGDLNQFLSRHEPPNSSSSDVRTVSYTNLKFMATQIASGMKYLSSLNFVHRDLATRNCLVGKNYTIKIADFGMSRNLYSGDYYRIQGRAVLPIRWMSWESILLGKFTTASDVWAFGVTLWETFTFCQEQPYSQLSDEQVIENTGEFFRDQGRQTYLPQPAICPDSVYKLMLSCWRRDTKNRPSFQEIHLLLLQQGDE
# [3] = molecular target: T1, Discoidin domain-containing receptor 2 (Homo sapiens); settings: at 1 µM
# [4] = molecular target: Epidermal growth factor receptor (Homo sapiens) (UniProt P00533); settings: at 0.1 µM
# [5] = molecular target: Epidermal growth factor receptor (Homo sapiens) (UniProt P00533); settings: at 1 µM
# [6] = test system: Epidermal growth factor receptor (Homo sapiens), P00533 [L858R]; settings: at 0.1 µM
# Chain of Epidermal growth factor receptor (Homo sapiens), P00533 [L858R] (P00533 whole entry L858R): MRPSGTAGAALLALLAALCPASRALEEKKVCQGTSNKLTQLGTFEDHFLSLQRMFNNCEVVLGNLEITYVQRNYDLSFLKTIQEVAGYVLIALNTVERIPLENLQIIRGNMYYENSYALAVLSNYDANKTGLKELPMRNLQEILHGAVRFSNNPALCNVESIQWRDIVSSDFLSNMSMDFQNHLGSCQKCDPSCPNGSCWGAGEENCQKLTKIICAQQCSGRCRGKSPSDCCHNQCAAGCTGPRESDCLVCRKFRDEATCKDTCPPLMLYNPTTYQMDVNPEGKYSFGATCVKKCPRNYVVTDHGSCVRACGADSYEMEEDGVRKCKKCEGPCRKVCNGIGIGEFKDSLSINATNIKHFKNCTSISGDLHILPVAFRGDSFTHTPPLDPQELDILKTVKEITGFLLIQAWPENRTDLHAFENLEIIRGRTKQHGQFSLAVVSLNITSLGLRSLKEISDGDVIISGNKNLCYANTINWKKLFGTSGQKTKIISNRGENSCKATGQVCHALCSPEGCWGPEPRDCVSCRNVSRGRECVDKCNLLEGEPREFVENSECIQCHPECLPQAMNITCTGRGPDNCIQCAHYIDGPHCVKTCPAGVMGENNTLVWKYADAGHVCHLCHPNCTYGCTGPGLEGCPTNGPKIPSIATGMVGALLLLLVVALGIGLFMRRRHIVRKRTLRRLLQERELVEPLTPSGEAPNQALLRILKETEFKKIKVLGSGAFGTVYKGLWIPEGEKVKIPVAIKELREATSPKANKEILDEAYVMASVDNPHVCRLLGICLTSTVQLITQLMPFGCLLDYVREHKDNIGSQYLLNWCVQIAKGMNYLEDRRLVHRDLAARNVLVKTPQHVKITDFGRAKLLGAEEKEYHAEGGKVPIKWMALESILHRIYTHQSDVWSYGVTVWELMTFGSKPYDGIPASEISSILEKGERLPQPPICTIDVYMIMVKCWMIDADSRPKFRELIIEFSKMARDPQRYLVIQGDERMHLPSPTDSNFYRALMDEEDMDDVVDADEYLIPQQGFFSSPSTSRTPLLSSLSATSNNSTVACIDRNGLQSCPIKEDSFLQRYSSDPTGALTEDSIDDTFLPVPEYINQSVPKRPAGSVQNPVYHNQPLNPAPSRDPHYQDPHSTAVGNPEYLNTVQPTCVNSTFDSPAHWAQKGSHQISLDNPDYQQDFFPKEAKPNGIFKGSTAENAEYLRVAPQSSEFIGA
# [7] = test system: Epidermal growth factor receptor (Homo sapiens), P00533 [L858R]; settings: at 1 µM
# [8] = test system: Epidermal growth factor receptor (Homo sapiens), P00533 [L861Q]; settings: at 0.1 µM
# Chain of Epidermal growth factor receptor (Homo sapiens), P00533 [L861Q] (P00533 whole entry L861Q): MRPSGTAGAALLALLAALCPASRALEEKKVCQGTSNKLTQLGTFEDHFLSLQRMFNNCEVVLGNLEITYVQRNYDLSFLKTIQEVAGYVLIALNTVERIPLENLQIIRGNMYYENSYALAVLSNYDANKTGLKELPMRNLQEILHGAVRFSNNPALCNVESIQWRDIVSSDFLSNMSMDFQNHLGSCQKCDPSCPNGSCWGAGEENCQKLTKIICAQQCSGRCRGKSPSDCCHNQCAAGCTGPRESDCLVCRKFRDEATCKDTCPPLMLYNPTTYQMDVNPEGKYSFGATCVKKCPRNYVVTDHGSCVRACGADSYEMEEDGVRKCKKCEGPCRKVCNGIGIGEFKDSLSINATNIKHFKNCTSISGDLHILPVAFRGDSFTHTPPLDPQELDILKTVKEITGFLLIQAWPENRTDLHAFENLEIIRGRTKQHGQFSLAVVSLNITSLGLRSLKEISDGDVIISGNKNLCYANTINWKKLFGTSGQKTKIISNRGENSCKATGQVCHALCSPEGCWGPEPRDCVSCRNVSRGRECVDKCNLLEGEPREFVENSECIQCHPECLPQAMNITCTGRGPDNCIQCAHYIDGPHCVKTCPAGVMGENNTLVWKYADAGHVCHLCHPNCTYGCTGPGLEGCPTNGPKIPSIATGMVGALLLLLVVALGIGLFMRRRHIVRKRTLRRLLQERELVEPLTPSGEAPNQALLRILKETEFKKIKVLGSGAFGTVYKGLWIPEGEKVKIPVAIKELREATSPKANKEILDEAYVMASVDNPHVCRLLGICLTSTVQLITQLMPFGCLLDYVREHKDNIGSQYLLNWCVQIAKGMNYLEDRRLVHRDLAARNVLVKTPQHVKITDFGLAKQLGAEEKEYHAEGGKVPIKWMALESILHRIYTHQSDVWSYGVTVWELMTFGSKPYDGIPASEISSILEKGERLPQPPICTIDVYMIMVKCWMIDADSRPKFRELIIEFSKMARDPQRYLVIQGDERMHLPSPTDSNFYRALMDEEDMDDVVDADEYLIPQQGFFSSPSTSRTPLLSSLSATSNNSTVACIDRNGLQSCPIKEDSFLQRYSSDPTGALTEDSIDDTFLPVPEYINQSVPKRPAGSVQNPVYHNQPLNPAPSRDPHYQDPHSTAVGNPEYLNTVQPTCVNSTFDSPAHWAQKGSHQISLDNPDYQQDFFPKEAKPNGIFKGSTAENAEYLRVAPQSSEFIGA
# [9] = test system: Epidermal growth factor receptor (Homo sapiens), P00533 [L861Q]; settings: at 1 µM
# [10] = test system: Epidermal growth factor receptor (Homo sapiens), P00533 [T790M]; settings: at 0.1 µM
# Chain of Epidermal growth factor receptor (Homo sapiens), P00533 [T790M] (P00533 whole entry T790M): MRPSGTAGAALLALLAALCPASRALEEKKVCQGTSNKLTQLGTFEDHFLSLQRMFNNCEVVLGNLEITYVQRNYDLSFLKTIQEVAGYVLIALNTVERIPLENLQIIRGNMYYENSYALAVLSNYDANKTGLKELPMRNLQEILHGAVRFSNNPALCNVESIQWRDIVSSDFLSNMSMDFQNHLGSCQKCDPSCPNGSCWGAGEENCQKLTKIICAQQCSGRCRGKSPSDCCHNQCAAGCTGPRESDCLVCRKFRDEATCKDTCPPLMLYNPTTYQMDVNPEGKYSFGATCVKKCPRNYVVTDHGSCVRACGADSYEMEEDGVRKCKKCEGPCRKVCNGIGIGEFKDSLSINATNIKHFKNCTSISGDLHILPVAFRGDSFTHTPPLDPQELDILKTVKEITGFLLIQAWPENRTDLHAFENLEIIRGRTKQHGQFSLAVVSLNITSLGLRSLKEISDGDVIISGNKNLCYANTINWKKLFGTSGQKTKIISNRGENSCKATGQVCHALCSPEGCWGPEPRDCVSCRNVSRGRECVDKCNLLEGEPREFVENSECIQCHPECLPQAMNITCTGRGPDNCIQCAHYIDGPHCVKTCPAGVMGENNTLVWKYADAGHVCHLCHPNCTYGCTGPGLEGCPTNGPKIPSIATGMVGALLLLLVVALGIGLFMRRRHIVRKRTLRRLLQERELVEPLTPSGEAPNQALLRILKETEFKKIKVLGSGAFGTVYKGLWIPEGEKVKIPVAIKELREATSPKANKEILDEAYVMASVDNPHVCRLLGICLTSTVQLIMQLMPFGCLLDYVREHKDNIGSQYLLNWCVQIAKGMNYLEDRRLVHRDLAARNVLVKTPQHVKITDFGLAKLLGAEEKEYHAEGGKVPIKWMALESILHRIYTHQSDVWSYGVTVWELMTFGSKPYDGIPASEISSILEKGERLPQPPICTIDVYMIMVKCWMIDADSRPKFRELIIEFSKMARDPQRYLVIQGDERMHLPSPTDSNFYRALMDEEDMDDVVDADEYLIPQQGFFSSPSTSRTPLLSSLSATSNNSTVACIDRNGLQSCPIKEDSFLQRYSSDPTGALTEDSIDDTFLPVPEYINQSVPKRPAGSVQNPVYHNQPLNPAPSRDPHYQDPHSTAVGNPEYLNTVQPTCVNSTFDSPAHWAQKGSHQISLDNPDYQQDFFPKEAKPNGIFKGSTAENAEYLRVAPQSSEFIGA
# [11] = test system: Epidermal growth factor receptor (Homo sapiens), P00533 [T790M]; settings: at 1 µM
# [12] = test system: Epidermal growth factor receptor (Homo sapiens), P00533 [L858R,T790M]; settings: at 0.1 µM
# [13] = test system: Epidermal growth factor receptor (Homo sapiens), P00533 [L858R,T790M]; settings: at 1 µM
# [14] = molecular target: Ephrin type-A receptor 2 (Homo sapiens) (UniProt P29317); settings: at 0.1 µM
# [15] = molecular target: Ephrin type-A receptor 2 (Homo sapiens) (UniProt P29317); settings: at 1 µM
# [16] = molecular target: T2, Ephrin type-A receptor 3 (Homo sapiens) (UniProt P29320); settings: at 0.1 µM
# T2 sequence (whole entry): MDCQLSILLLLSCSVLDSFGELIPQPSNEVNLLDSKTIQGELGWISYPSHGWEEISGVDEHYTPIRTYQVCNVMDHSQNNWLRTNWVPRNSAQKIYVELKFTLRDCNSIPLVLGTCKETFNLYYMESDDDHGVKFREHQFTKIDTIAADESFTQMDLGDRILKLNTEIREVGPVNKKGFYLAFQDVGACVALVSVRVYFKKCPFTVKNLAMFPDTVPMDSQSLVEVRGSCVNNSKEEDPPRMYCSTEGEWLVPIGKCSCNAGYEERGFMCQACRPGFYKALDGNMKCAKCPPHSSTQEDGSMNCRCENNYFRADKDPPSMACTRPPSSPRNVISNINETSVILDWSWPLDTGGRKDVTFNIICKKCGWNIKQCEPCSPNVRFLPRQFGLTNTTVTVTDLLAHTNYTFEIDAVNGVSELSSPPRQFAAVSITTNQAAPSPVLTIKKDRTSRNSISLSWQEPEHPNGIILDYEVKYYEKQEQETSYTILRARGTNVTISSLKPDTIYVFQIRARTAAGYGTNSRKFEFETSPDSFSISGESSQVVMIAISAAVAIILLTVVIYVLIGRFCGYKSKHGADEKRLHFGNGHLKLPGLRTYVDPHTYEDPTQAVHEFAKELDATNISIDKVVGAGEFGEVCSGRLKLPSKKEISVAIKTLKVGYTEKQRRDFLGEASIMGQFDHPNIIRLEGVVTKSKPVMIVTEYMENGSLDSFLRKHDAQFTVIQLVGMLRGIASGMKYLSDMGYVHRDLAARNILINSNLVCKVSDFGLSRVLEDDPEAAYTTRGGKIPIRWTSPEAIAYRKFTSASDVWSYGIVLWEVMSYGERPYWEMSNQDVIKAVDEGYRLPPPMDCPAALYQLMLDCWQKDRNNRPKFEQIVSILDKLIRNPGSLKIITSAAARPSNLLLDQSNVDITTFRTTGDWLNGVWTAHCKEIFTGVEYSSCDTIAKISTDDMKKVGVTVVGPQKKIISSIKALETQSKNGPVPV
# [17] = molecular target: T2, Ephrin type-A receptor 3 (Homo sapiens); settings: at 1 µM
# [18] = molecular target: Ephrin type-A receptor 4 (Homo sapiens) (UniProt P54764); settings: at 0.1 µM
# Chain of Ephrin type-A receptor 4 (Homo sapiens) (P54764 whole entry): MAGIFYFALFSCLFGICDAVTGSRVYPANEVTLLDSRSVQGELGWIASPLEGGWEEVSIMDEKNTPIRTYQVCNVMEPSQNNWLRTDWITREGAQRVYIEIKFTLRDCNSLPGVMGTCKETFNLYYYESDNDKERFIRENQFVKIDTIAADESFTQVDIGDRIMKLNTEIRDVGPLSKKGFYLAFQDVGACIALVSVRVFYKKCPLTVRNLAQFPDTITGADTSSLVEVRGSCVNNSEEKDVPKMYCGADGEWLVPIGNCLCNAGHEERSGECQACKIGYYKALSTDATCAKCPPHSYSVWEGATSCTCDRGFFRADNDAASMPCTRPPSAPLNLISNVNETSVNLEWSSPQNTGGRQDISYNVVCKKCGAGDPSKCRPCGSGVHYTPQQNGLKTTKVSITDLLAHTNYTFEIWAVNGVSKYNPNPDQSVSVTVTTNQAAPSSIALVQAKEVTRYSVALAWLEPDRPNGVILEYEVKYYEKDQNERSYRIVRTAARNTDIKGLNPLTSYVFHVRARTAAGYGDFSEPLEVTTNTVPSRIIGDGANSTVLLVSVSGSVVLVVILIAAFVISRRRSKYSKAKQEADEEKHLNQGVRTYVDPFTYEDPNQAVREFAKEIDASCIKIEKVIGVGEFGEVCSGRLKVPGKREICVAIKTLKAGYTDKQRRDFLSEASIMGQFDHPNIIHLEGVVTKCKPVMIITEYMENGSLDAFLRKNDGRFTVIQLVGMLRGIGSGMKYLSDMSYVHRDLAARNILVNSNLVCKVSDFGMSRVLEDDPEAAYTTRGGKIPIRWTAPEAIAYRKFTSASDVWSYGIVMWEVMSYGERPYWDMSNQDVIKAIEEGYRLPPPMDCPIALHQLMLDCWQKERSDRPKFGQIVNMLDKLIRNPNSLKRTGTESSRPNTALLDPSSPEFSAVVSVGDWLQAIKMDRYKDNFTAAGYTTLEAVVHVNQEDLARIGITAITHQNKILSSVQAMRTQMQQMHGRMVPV
# [19] = molecular target: Ephrin type-A receptor 4 (Homo sapiens) (UniProt P54764); settings: at 1 µM
# [20] = molecular target: T3, Ephrin type-B receptor 2 (Homo sapiens) (UniProt P29323); settings: at 0.1 µM;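 note: reported as mean inhibition of EPHB2, from the GSK PKIS dataset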
# T3 sequence (whole entry): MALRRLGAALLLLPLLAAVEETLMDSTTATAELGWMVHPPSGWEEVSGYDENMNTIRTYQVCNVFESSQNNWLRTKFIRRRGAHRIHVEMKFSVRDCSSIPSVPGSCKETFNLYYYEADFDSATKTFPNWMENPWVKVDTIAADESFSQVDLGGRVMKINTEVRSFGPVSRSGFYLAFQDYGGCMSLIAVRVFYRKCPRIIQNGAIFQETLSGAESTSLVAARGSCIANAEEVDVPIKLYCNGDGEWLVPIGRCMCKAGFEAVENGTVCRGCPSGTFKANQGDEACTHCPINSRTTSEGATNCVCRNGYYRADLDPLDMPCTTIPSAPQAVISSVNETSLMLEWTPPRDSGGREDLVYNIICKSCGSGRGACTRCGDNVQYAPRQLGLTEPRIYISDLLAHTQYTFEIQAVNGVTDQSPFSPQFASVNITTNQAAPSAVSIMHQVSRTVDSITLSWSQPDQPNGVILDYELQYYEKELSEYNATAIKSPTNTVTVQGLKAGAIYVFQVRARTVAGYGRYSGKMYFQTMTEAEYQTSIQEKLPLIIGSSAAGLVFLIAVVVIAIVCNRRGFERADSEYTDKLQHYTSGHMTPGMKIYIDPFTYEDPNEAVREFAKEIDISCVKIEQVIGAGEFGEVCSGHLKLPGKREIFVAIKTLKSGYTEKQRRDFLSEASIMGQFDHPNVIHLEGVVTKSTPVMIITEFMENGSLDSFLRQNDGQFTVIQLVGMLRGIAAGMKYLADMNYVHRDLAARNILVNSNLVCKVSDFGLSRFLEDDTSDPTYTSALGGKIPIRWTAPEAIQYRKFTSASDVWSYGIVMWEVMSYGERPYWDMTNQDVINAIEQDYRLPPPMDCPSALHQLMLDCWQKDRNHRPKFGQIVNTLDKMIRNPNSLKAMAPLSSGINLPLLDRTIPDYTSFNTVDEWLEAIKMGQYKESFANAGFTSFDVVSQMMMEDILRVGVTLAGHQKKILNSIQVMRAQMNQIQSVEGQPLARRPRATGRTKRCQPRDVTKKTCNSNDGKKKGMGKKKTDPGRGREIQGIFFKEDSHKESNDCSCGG
# Chain of Tyrosine-protein kinase CSK (Homo sapiens) (P41240 2-450 limits assumed): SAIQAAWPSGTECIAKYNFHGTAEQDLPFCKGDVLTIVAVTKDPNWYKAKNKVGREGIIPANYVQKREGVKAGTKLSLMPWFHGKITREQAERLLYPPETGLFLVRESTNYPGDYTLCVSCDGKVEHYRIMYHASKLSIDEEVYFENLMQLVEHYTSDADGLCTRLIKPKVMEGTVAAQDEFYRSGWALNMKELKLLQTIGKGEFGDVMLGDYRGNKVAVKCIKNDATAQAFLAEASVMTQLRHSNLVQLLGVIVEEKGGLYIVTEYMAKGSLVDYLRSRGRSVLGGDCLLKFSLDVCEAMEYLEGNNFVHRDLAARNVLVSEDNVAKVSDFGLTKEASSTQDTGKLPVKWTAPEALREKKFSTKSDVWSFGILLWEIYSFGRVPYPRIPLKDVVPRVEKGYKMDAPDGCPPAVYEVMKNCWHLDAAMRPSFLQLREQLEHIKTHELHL
Structure (SMILES),inhibition [1],inhibition [2],inhibition [3],inhibition [4],inhibition [5],inhibition [6],inhibition [7],inhibition [8],inhibition [9],inhibition [10],inhibition [11],inhibition [12],inhibition [13],inhibition [14],inhibition [15],inhibition [16],inhibition [17],inhibition [18],inhibition [19],inhibition [20]
CCS(=O)(=O)c1ccc(OC)c(Nc2ncc(-c3cccc(C(C)=O)c3)o2)c1,10.1%,3.31%,17.9%,4.92%,9.23%,5.11%,16.6%,5.35%,5.8%,1.86%,4.71%,1.19%,7.18%,3.84%,2.23%,3.51%,6.85%,9.55%,16.9%,9.45%
COc1cccc(Nc2nccc(-c3cnn4ncccc34)n2)c1,11.8%,0.85%,4.16%,-2.03%,5.8%,2.1%,9.34%,1.66%,3.56%,1.52%,1.13%,4.75%,9.99%,1.1%,12.2%,4.37%,8.81%,9.73%,36.6%,9.43%
COc1cc2c(cc1Nc1nc(Nc3cccc(F)c3C(N)=O)c3cc[nH]c3n1)N(C(=O)CN1CCN(C(C)C)CC1)CC2,-3.02%,-1.78%,-0.55%,2.48%,17.1%,-0.57%,15.1%,1.65%,13.7%,2.59%,27%,1.09%,47.3%,1.37%,0.53%,1.47%,0.43%,3.76%,4.41%,2.75%
COc1cccc(-n2ncc3c(N/N=C/c4ccc(C(=O)NCCN(C)C)cc4)ncnc32)c1,22%,7.86%,41%,16.7%,56.4%,63.6%,90.6%,23%,68.7%,0.59%,4.06%,4.3%,25.9%,1.33%,5.44%,3.11%,6.35%,2.76%,15.9%,14.1%
COc1ccc2ncn(-c3cc(O[C@H](C)c4ccccc4C(F)(F)F)c(C(N)=O)s3)c2c1,-2.18%,-0.82%,-2.22%,0.37%,2.93%,-1.19%,1.03%,-0.87%,0.54%,-1.45%,-1.39%,-1.39%,-0.48%,-3.1%,-4.03%,0.39%,2.63%,0.27%,0.47%,1.25%
COC(=O)Nc1nc2cc(Oc3ccc(NC(=O)Nc4ccccc4)cc3)ccc2[nH]1,1.41%,77.2%,81.4%,0.9%,-0.33%,0.78%,4.35%,1.19%,1.08%,-1.39%,2.64%,-2.44%,2.14%,2.42%,3.37%,4.93%,1.33%,8.86%,11.2%,5.01%
CS(=O)(=O)CCNCc1ccc(-c2ccc3ncnc(Nc4ccc(OCc5ccccc5)cc4)c3c2)o1,9.28%,1.74%,2.07%,83.8%,94.1%,31.4%,71.2%,33%,55.7%,4.15%,12.4%,0.12%,4.35%,1.77%,1.18%,5.21%,5.62%,9.98%,11.5%,6.07%
c1ccc(-c2n[nH]cc2-c2ccnc(-c3ccc(OCCn4ccnc4)cc3)c2)nc1,1.94%,0.36%,1.9%,0.25%,5.66%,1.97%,24.5%,-0.83%,5.84%,-1.24%,0.85%,-0.66%,2.87%,-2.85%,-3.04%,-1.82%,0.58%,0.18%,0.69%,-0.16%
CS(=O)(=O)Nc1ccc(-c2cc(-c3ccccc3)cc(C(N)=O)c2N)cc1,1.29%,-0.17%,1.14%,11.5%,17.2%,1.51%,1.89%,0.77%,5.17%,-0.83%,-0.33%,1.11%,1.75%,-3.41%,-2.62%,0.48%,-0.2%,1.75%,4.07%,6.68%
CCOc1ccc2c(-c3ccnc(Nc4cc(OC)cc(C(F)(F)F)c4)n3)cnn2n1,0.11%,-0.19%,1.4%,2.81%,5.28%,2.28%,3.23%,1.52%,2.39%,0.36%,0.47%,0.87%,-2.16%,-2.58%,-0.79%,-0.82%,1.98%,2.94%,6.63%,3.54%
CC1=C(C(=O)Nc2ccc3[nH]ncc3c2)C(c2ccc(F)cc2)N=C(c2ccc(C(F)(F)F)nc2)N1 (stereo not given),6.65%,1.54%,6.22%,3.43%,7.73%,4.85%,6.69%,2.32%,2.72%,0.14%,0.81%,4.44%,-0.48%,-1.16%,-0.31%,3.49%,3.54%,5.75%,6.21%,8.47%
FC(F)(F)CNc1nccc(-c2cnn3ncccc23)n1,0.56%,1.12%,0.22%,1.39%,6.21%,2.83%,0.26%,0.58%,0.31%,-0.49%,0.02%,-1.87%,1.32%,0.5%,-1.3%,3.4%,4.73%,5.82%,7.58%,5.3%
Cc1cc(O)cc(C)c1/C=C/c1cncc(C(=O)OC(C)(C)C)c1,32.9%,1.51%,2.49%,1.62%,5.14%,3.7%,17%,2.25%,4.72%,0.92%,2.69%,2.41%,0.87%,16.6%,60.8%,11.2%,22.4%,31.1%,80.6%,23%

# Source: ChEMBL document CHEMBL1961873, “Compounds: GSK PKIS; Assays: Nanosyn kinase panel” (2012)
